We go through 20 compounds from PubChem BioAssay (NCI).

About 79,000 compounds went through this panel and 15% of them were active in at least one assay; those are over-represented in the sample as a whole. Unmarked numbers belong to inactive results. Calls of active or inactive are those of the source. Rule as the data show it: active = growth inhibition above about 70%; inactive = the rest. Where a SMILES comes first, the peptide text is derived from it. Bridges are numbered along the chain shown (N, C = ends). Roman numbers before positions name the chains, in order. [ ]: non-standard residue; d: D form. The star is where a group is joined. Quinoxaline2carbonyl = O=C(c1cnc2ccccc2n1)*; NMeV = CN[CH](C(=O)O)C(C)C; NMeC = CN[CH](CS)C(=O)O

A short description of assay [1]: NCI Yeast Anticancer Drug Screen. Data for the rad50 strain (AID 155).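 Also: 0% = growth of vehicle-only cultures of the same strain.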 Particulars: S. cerevisiae rad50 strain growth inhibition; at 50.0 µM; stronger effect = higher value. An outline of the steps:
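Compounds were tested on a yeast strain with an engineered DNA damage repair alteration; the reported value is growth inhibition normalised to vehicle treatment.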

Assay [2] can be described thus: NCI Yeast Anticancer Drug Screen. Data for the mec2-1 strain (AID 157). Particulars: S. cerevisiae mec2-1 strain, at 50.0 µM, stronger effect = higher value. In a few lines: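 mec2-1 yeast strain, carrying an alteration in DNA damage repair or cell cycle control, was exposed to compounds; growth inhibition was measured relative to vehicle-treated controls.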
Assay [3] is described as follows: NCI Yeast Anticancer Drug Screen. Data for the sgs1 mgt1 strain (AID 161).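 Also: 0% = growth of cultures given vehicle only.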 Particulars: S. cerevisiae sgs1 mgt1 strain, at 50.0 µM, stronger effect = higher value. An outline of the steps:
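Percent growth inhibition was derived by comparing compound-exposed mutant yeast with vehicle-exposed cultures. The strain carries alterations in DNA damage repair.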

A short description of assay [4]: NCI Yeast Anticancer Drug Screen. Data for the cln2 rad14 strain (AID 165).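 Also: 0% = growth equal to vehicle treated cultures.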 Particulars: S. cerevisiae cln2 rad14 strain, at 50.0 µM, stronger effect = higher value. An outline of the steps: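 Yeast carrying cln2 and rad14 alterations (cell cycle control and DNA damage repair) were exposed to compounds. Growth inhibition was measured against vehicle-treated controls.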
The nature of assay [5]: NCI Yeast Anticancer Drug Screen. Data for the bub3 strain (AID 167). The conditions noted are these: S. cerevisiae bub3 mutant strain, at 50.0 µM, stronger effect = higher value. In a few lines:
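Growth of a checkpoint-deficient yeast mutant is measured after compound exposure. Values represent inhibition relative to vehicle.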

Assay [6] can be described thus: NCI Yeast Anticancer Drug Screen. Data for the mlh1 rad18 strain (AID 175). Particulars: S. cerevisiae mlh1 rad18 strain growth inhibition; at 50.0 µM; stronger effect = higher value. In a few lines: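 Growth inhibition of the yeast strain was measured after compound exposure and expressed relative to vehicle-treated controls. The strain carries defined defects in DNA damage repair.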

With `O=C(O)CCC(=O)CCl`, the growth inhibition in assay [1] was 7%; in assay [2], 1.35%; in assay [3] it was 1.2%; in assay [4], -12.6%; in assay [5], 0.9%; in assay [6], 1%.

Consider `O=C1NC(=S)NC(=O)C1=Cc1ccncc1`, for which the growth inhibition in assay [1] was -19%; in assay [2], -46.9%; in assay [3] it was -7.7%; in assay [4], 9.55%; in assay [5] it was -26.9%; in assay [6], -10.3%.

`CCOP(=O)(O)C1CCCC(C)[N-]1.CCOP(=O)(O)C1CCCC(C)[N-]1.[Cu+2]` (stereo not given): the growth inhibition in assay [1] was 49.4%; in assay [2] it was 33.6%; in assay [3], 31.7%; in assay [4], 45.2%; in assay [5], 2.9%; in assay [6], 26.6%.

On to `CC(NC(=O)c1ccccc1)N(C)[N+](=O)[O-]` (stereo not given), for which the growth inhibition in assay [1] was -3.7%; in assay [2], 4%; in assay [3] it was 2.5%; in assay [4], -13.4%; in assay [5] it was 5.45%; in assay [6], -5.55%.

Consider `CCC(CCl)NC(CC(C)C)CC(C)C` (stereo not given), for which the growth inhibition is -1.95% in assay [1]; 2.95% in assay [2]; -6.75% in assay [3]; -10.5% in assay [4]; -4.7% in assay [5]; -10.8% in assay [6].

As for `CCOP(=O)(CC(=O)c1cc2ccccc2[nH]1)OCC`, the growth inhibition in assay [1] is -3.5%; in assay [2], 12.6%; in assay [3], -2.1%; in assay [4] it was 1.2%; in assay [5] it was -8.1%; in assay [6] it was -19.8%.

As for `O=[C-]CC(=O)c1ccccc1.O=[C-]CC(=O)c1ccccc1.[Fe+2]`, the growth inhibition in assay [1] was -7.85%; in assay [2], 3.15%; in assay [3], 8.5%; in assay [4] it was 12%; in assay [5], -0.65%; in assay [6], 6.15%.

For `COc1ccc2c(c1OC(C)=O)-c1cc(OC(C)=O)cc3c1C(C2)NCC3` (stereo not given), the growth inhibition in assay [1] was 11.7%; in assay [2], -4%; in assay [3], -5.7%; in assay [4] it was 6.65%; in assay [5], 1.9%; in assay [6], 4.4%.

As for `NC1CC(O)C(O)CC1c1ccc2c(c1)OCO2` (stereo not given), the growth inhibition in assay [1] was -26.5%; in assay [2] it was -4.45%; in assay [3] it was -15.9%; in assay [4], -13.9%; in assay [5], 6.9%; in assay [6], -17.2%.

For the compound `Fc1ccccc1N=C=S`, the growth inhibition in assay [1] was 4.55%; in assay [2] it was -12%; in assay [3], 5.65%; in assay [4], 18.1%; in assay [5], 14.6%; in assay [6], 2.75%.

As for `C1C[N-]CC[N-]1.C1C[N-]CC[N-]1.N#CS.[Ni+2]`, the growth inhibition in assay [1] is 5.1%; in assay [2] it was 5.65%; in assay [3], 1.4%; in assay [4] it was -11.9%; in assay [5], 7.6%; in assay [6] it was -5.4%.

Regarding `NP(=O)(OCCC(OCc1ccccc1)OCc1ccccc1)N(CCCl)CCCl` (stereo not given), the growth inhibition in assay [1] is 54.6%; in assay [2], 9.1%; in assay [3], 54.6%; in assay [4], 48.5%; in assay [5] it was 6.2%; in assay [6], 31.8%.

With `Nc1ccc(C(=O)O)c([As](O)O)c1`, the growth inhibition is -6.95% in assay [1]; 8.55% in assay [2]; -1% in assay [3]; 4.35% in assay [4]; -4.3% in assay [5]; 0.65% in assay [6].

For `CC(N)Cc1c[nH]c2ccccc12` (stereo not given), the growth inhibition in assay [1] is 2.9%; in assay [2], -22.2%; in assay [3], 1.1%; in assay [4] it was 20.6%; in assay [5] it was -1.75%; in assay [6] it was 12.8%.

As to `[CH3][Sn]1([CH3])[O]C(=O)C(=O)[O]1`, the growth inhibition in assay [1] is 12.2%; in assay [2] it was 19.4%; in assay [3] it was 2.4%; in assay [4] it was -26.8%; in assay [5], -9.6%; in assay [6], 7.8%.

With `O=S(OO)c1cc(Cl)c(O)c(Cl)c1` (stereo not given), the growth inhibition is 3.5% in assay [1]; -24.1% in assay [2]; -1.55% in assay [3]; 7.55% in assay [4]; -10.7% in assay [5]; 3.4% in assay [6].

`N#CCCSCCC#N`: the growth inhibition in assay [1] is 25.4%; in assay [2] it was 6.55%; in assay [3], 14.1%; in assay [4], 3.7%; in assay [5], 6.8%; in assay [6] it was 4.6%.

For the compound `CC1NC(=O)C(NC(=O)c2cnc3ccccc3n2)COC(=O)C(C(C)C)N(C)C(=O)C2CSSCC(C(=O)N(C)C(C(C)C)C(=O)OCC(NC(=O)c3cnc4ccccc4n3)C(=O)NC(C)C(=O)N2C)N(C)C1=O` (stereo not given) (I: Quinoxaline2carbonyl-SA[NMeC][NMeV] / II: Quinoxaline2carbonyl-SA[NMeC][NMeV]; ester I:1-II:C, I:C-II:1; disulfide I:3-II:3; configuration not given here), the growth inhibition in assay [1] was 87.3% (active); in assay [2], 90.5% (active); in assay [3] it was 90% (active); in assay [4], 86.7% (active); in assay [5], 88.2% (active); in assay [6] it was 89.7% (active).

On to `COc1ccc(/C=C(/C)[N+](=O)[O-])cc1OC`, for which the growth inhibition was 99.3% (active) in assay [1]; 99.7% (active) in assay [2]; 99.3% (active) in assay [3]; 97.2% (active) in assay [4]; 99.7% (active) in assay [5]; 99.5% (active) in assay [6].

As to `N/C(N=P(c1ccccc1)(c1ccccc1)c1ccccc1)=N\[N+](=O)[O-]`, the growth inhibition in assay [1] is 11.7%; in assay [2] it was 15.8%; in assay [3], 8.35%; in assay [4], 4.65%; in assay [5], 12.2%; in assay [6], -16.1%.
